Measurements as given in PubChem BioAssay AID1159580 (chemical genetic matrix, 2015).
Screen size: about 5,500 compounds; about 2,000 (36%) were called active. Roughly 18% stayed inconclusive and do not appear here. No stated cut-off is given here; in the data, active means normalized growth mostly below about 0.91 (no sharp cut-off); inconclusive means no clear call, values can overlap the other calls; inactive means mostly above about 0.92. The list shows a part of the results.

Assay: chemical genetic growth profiling, strain panel (AID 1159580);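 further: tested at 20 µM; growth read once vehicle control cultures reached saturation at 30 °C; 1 = growth at the plate median or of vehicle wells; lower values mean less growth of the strain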
Details: S. cerevisiae deletion strains, growth OD

Measured: normalized growth

O=C(O)c1cc(O)c2c(c1)C(=O)c1cc(O)cc(O)c1C2=O
inactive: locus YBR021W, strain FUR4, active compounds read low 0.97 | locus YBR229C, strain ROT2, active compounds read low 0.92 | locus YCL029C, strain bik1, active compounds read low 0.932 | locus YDL035C, strain GPR1, active compounds read low 0.908 | locus YDL074C, strain BRE1, active compounds read low 0.933 | locus YDL101C, strain DUN1, active compounds read low 0.931 | locus YDL192W, strain arf1, active compounds read low 0.926 | locus YDR101C, strain arx1, active compounds read low 0.948 | locus YDR150W, strain NUM1, active compounds read low 0.939 | locus YDR162C, strain NBP2, active compounds read low 0.873 | locus YDR318W, strain mcm21, active compounds read low 0.93 | locus YDR388W, active compounds read low 0.938 | locus YEL061C, strain CIN8, active compounds read low 0.934 | locus YER155C, strain BEM2, active compounds read low 0.968 | locus YER167W, strain BCK2, active compounds read low 0.939 | locus YGL078C, strain dbp3, active compounds read low 0.954 | locus YGL086W, strain mad1, active compounds read low 0.971 | locus YGL248W, strain PDE1, active compounds read low 0.956 | locus YGR135W, strain pre9, active compounds read low 0.923 | locus YGR252W, strain gcn5, active compounds read low 0.816 | locus YHR079C, strain IRE1 (second series), active compounds read low 0.949 | locus YHR094C, strain hxt1, active compounds read low 0.938 | locus YHR129C, strain ARP1, active compounds read low 0.957 | locus YHR200W, strain rpn10, active compounds read low 0.939 | locus YIL066C, strain RNR3, active compounds read low 0.923 | locus YIL073C, strain SPO22, active compounds read low 0.914 | locus YIR030C, strain dcg1, active compounds read low 0.939 | locus YJL095W, strain BCK1, active compounds read low 0.945 | locus YJL134W, strain LCB3, active compounds read low 0.95 | locus YJL187C, strain SWE1 (second series), active compounds read low 0.952 | locus YJR043C, strain POL32, active compounds read low 0.864 | locus YKL009W, strain mrt4, active compounds read low 0.967 | locus YKL190W, strain CNB1, active compounds read low 0.95 | locus YLR039C, strain RIC1, active compounds read low 0.879 | locus YLR058C, strain SHM2, active compounds read low 0.91 | locus YLR102C, strain apc9, active compounds read low 0.945 | locus YLR262C, strain YPT6, active compounds read low 0.814 | locus YLR268W, strain sec22, active compounds read low 0.938 | locus YLR330W, strain CHS5, active compounds read low 0.926 | locus YLR342W, strain FKS1 (second series), active compounds read low 0.921 | locus YLR371W, strain rom2, active compounds read low 0.945 | locus YML016C, strain PPZ1, active compounds read low 0.944 | locus YMR078C, strain ctf18, active compounds read low 0.939 | locus YMR223W, strain ubp8, active compounds read low 0.92 | locus YMR307W, strain GAS1, active compounds read low 0.872 | locus YNL067W, strain RPL9B, active compounds read low 0.977 | locus YNL153C, strain GIM3, active compounds read low 0.955 | locus YNL233W, strain BNI4, active compounds read low 0.95 | locus YNL271C, strain bni1, active compounds read low 0.93 | locus YNL307C, strain MCK1, active compounds read low 0.931 | locus YNL322C, strain KRE1, active compounds read low 0.94 | locus YNR052C, strain pop2, active compounds read low 0.977 | locus YOL006C, strain TOP1, active compounds read low 1.02 | locus YOL012C, strain htz1 0.738 | locus YOL147C, strain pex11, active compounds read low 0.939 | locus YOR061W, strain CKA2, active compounds read low 0.916 | locus YOR069W, strain VPS5, active compounds read low 0.957 | locus YOR136W, strain idh2, active compounds read low 0.929 | locus YOR184W, strain ser1, active compounds read low 0.893 | locus YOR316C, strain cot1, active compounds read low 0.94 | locus YPL241C, strain CIN2, active compounds read low 0.943 | locus YPR119W, strain clb2, active compounds read low 0.951 | locus YPR141C, strain kar3, active compounds read low 0.916 | locus YPR163C, strain tif3, active compounds read low 0.938 | strain wtn01, active compounds read low 0.948
active: locus YDL185W, strain tfp1, active compounds read low 0.842 | locus YDR502C, strain sam2, active compounds read low 0.903 | locus YER110C, active compounds read low 0.881 | locus YHR030C, strain SLT2, active compounds read low 0.913 | locus YIL125W, strain kgd1, active compounds read low 0.915 | locus YJL168C, strain set2, active compounds read low 0.912 | locus YKL068W, active compounds read low 0.913 | locus YKL085W, strain MDH1 (second series), active compounds read low 0.888 | locus YKL085W, strain MDH1, active compounds read low 0.888 | locus YKR001C, strain vps1, active compounds read low 0.838 | locus YLR418C, strain cdc73, active compounds read low 0.766 | locus YML032C, strain rad52, active compounds read low 0.899 | locus YML124C, strain tub3, active compounds read low 0.93 | locus YNL250W, strain rad50, active compounds read low 0.863 | locus YNL298W, strain CLA4, active compounds read low 0.894 | locus YOR144C, strain elg1, active compounds read low 0.91 | locus YPR167C, strain met16, active compounds read low 0.91
